Rows were chosen to be rich in hits. Some 8% of all compounds tested hit in one or more screens of this group.
MARV entry inh: qHTS for inhibitors of binding or entry into cells for Marburg Virus | 1.8% of 300,000 active | Marburg virus pseudotyped entry inhibition, cell reporter | AID 540276, 2011 | Potency, µM (doses to about 37.8 µM), actives largely listed as inhibitors; calls by dose curve; tested in HEK293 cells
HCV inh: qHTS Assay for Inhibitors of Hepatitis C Virus (HCV); AID 651820, 2012; 3.4% of 340,000 active; Huh7.5.1 HCVcc-Cre infection, luciferase reporter, 44 h; Potency, µM (titrated, usually from 41.8 µM), most hits filed as inhibitors; active = well fitted inhibition curve with a large enough effect; inconclusive = small, poorly fitted or top-dose-only effect, or another doubt; inactive = no such curve, though single readings can be large or run the other way
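Cells seeded at 1,000/well and cultured 4 h, then compounds added followed by HCVcc-Cre virus (~0.5 moi). After 44 h further culture, luciferase substrate was added, plates held 15 min at room temperature, and luminescence read for 15 sec.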
FMDV inh: High Throughput Screening for Foot and Mouth Disease Virus Antivirals. FMDV antiviral cell-based qHTS. Potency, µM (titrated, usually from 57.9 µM), most hits filed as inhibitors. 1.2% of 410,000 active. AID 1159524, 2015; calls by dose curve; tested in HEK293T cells; also: read-out not given here; nearly all actives have a fitted effect of over 45% in size
HCMV antiviral: qHTS Assay for inhibitors of the human cytomegalovirus (HCMV); HFF cells, HCMV-luciferase reporter, 72 h; hits give low values; activity change, negative = inhibition, % at 57.5 µM; 4.5% of 410,000 active; AID 1259415, 2018; in the data active = activity change below about -60%; inconclusive = no clear call, values can overlap the other calls; inactive = above about -39%
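HFF cells seeded 16 h at 37C, treated with compounds, infected with luciferase-reporter HCMV at MOI 1 PFU/cell; luciferase read at 72 h post infection, normalized to buffer-only and Salinomycin controls.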
Lassa entry inh: qHTS for Inhibitors of binding or entry into cells for Lassa Virus; Potency, µM (series often up to 37.9 µM), most hits filed as inhibitors; Lassa virus pseudotype entry inhibition, cell reporter; 1.2% of 300,000 active; calls by dose curve; tested in HEK293 cells; also: nearly all actives have a fitted effect of over 50% in size
SARS PLP yeast: qHTS of Yeast-based Assay for SARS-CoV PLP. S. cerevisiae expressing SARS-CoV PLpro, growth rescue. Potency, µM (top dose mostly 32.9 µM), actives largely listed as activators. 0.19% of 330,000 active. AID 485353, 2010; calls by dose curve; also: nearly all actives have a fitted effect of over 55% in size
A number is an active result; . = inactive; ? = inconclusive; / = not tested or not shown; [ ] = remark or other dose.

SMILES | MARV entry inh | HCV inh | FMDV inh | HCMV antiviral | Lassa entry inh | SARS PLP yeast
Cc1ccc(C)c2c1cc(C)c1nnc(SCc3ccccn3)n12 | . | . | . | . | . | .
CC(=O)OC[C@H]1O[C@H](CC=NO[C@@H](C)CN2CCCc3nc(C)c(C)cc32)C=C[C@@H]1OC(C)=O | . | / | / | / | / | /
O=c1cc(Nc2ccc3c(c2)OCO3)[nH]c(=O)n1-c1ccc(Br)cc1 | ? | ? | / | -78 | . | .
C=CCn1c(C)cc(C2=NNC(=NC(C)(C)C)SC2)c1C | ? | ? | ? | -85.2 | ? | .
COc1ccccc1C1CN(Cc2c(C)nn(C)c2Cl)Cc2ccccc2O1 (stereo not drawn) | / | / | . | / | / | /
Cc1cc(S(=O)(=O)N2CCCCC2)ccc1OCC(=O)N1CCOCC1 | ? | . | . | . | . | .
CCCCNC(=O)C(NC(=O)Cc1cc(C(F)(F)F)cc(C(F)(F)F)c1)C(=O)c1ccccc1 (stereo not drawn) | / | / | . | . | / | /
Cc1ccc(C(=O)Nc2ccc3c(c2)N(C)C(=O)c2ccccc2S3)cc1F | / | / | ? | -91.5 | ? | /
O=[N+]([O-])c1ccc(/C=C/c2ccc3ccccc3n2)cc1 | ? | . | . | ? | 2µM | .
CC(C)(C)NC(=O)c1csc(C(O)c2ccc(C(C)(C)C)cc2)n1 (stereo not drawn) | / | / | / | -96.0 | / | /
O=C(CN1CCN(C(C(=O)Nc2cc(C(F)(F)F)ccc2Cl)c2ccccc2)CC1)NC1CC1 (stereo not drawn) | / | ? | 39.8µM | . | / | /
COc1cccc(/C=N/Nc2cc(N3CCOCC3)ncn2)c1O | ? | ? | . | -99 | ? | .
Cc1cc(C2=NNC(=NC3CC3)SC2)c(C)n1Cc1ccco1 | ? | ? | 3.2µM | -98 | ? | 10µM
Cc1ccc(S(=O)(=O)N2CCCc3cc(NS(=O)(=O)c4ccccc4)ccc32)cc1 | / | / | . | . | 10µM | /
CCCCn1c(O)c(C(CC)=NCc2cccnc2)c(=O)[nH]c1=O | . | . | . | . | . | .
Cc1ccc(Nc2nnc(-c3ccc(C)c(S(=O)(=O)N4CCN(C)CC4)c3)c3ccccc23)cc1 | . | / | . | . | . | /
CCOc1ccc(N(CC(=O)Nc2ccc(C)c(C)c2)S(=O)(=O)c2c(C)noc2C)cc1 | / | ? | ? | -71 | / | .
CCOc1ccc(CCN2C(=S)N([C@@H](CC(C)C)CN3CCCC3CN3C(=S)NC[C@@H]3Cc3ccc(O)cc3)C[C@@H]2Cc2ccc(O)cc2)cc1 (stereo partly drawn) | / | 11.2µM | ? | -83.9 | / | /
Brc1ccccc1-c1nnc(SCc2nc3ccccc3s2)o1 | ? | ? | . | . | ? | .
O=C(N/N=C/c1ccc[nH]1)c1ccc2c(c1)OCO2 | . | 12.6µM | . | . | . | .
COc1ccc(-c2c[n+]3c(n2-c2ccccc2)CCCCC3)cc1 | ? | . | ? | -96 | . | .
COc1cccc2c1C1COC3C4CC(C(=O)O)C(C(C2)N13)N4C (stereo not drawn) | ? | ? | . | -96.0 | ? | /
Cc1ccc(C)c(S(=O)(=O)N2CCN(C(=O)C3CCN(C(=O)c4ccc(F)cc4)CC3)CC2)c1 | . | ? | . | ? | . | .
Cc1cc(C)cc(OCc2cc(=O)n3cc(C)sc3n2)c1 | . | / | . | . | . | /
CC(NC(=O)OCc1ccccc1)C(=O)Oc1cc2oc(=O)cc(-c3ccccc3)c2cc1Cl (stereo not drawn) | . | . | . | -94 | . | .
SMILES | MARV entry inh | HCV inh | FMDV inh | HCMV antiviral | Lassa entry inh | SARS PLP yeast
Cc1ccsc1C(=O)NCCC(c1ccccc1)c1ccccc1 | 13µM | . | . | . | ? | .
CCc1ccc(-n2nc(C)c3c2NC(=O)CSC3c2ccccc2C)cc1 (stereo not drawn) | . | / | ? | -79.6 | ? | /
CCN1CCN(Cc2cc(OC)c(OC)cc2[N+](=O)[O-])CC1 | . | . | . | . | . | .
CN(C)C(=O)CCC(=O)NCC1Cc2cccc(-c3ccccc3C(F)(F)F)c2O1 (stereo not drawn) | / | / | . | / | / | /
CC(=O)Nc1nc(-c2ccc3c(c2)OCO3)cs1 | / | . | . | . | / | .
CCN1C(=NCc2ccco2)N[C@@H](CCc2ccccc2)[C@H](C(=O)OC)[C@H]1C | . | / | / | / | ? | /
Cc1ccc(-c2noc(CSc3nnc(Cc4ccccc4)n3-c3ccc(Cl)cc3)n2)cc1 | ? | ? | . | . | 1.6µM | .
CCc1ccc(NC(=O)c2ccc(F)c(S(=O)(=O)N(C)C3CCCCC3)c2)cc1 | / | / | ? | -98.3 | ? | /
CCN(CC)S(=O)(=O)c1cccc(-c2nnc(SCC(=O)c3cc(C)n(C4CC4)c3C)o2)c1 | ? | . | . | . | ? | .
NS(=O)(=O)c1ccc(CCNC(=O)CNCCc2ccc(C(F)(F)F)cc2)cc1 | / | ? | ? | -61 | / | .
COc1ccc(N2C(=O)CC(NNc3nc4ccccc4s3)C2=O)cc1 (stereo not drawn) | . | . | . | . | . | .
COc1cccc(NC(=O)C2(C)CCN2Cc2ccccc2OC(F)F)c1 (stereo not drawn) | / | / | . | ? | / | /
Cc1cccc(NC(=O)C2CCCN(c3nnc(-n4c(C)ccc4C)s3)C2)c1C (stereo not drawn) | . | / | . | . | . | /
CC(C)CC(NC(=O)CCl)c1ccccc1 (stereo not drawn) | . | . | . | ? | . | .
COc1ccc(COC(=O)N/N=C(\C)CC(=O)NCc2ccc(Cl)cc2)cc1 | . | . | . | . | ? | .
O=c1n(CCCN2CCN(C3CCCC(Cl)C3)CC2)nc2ccccn12 (stereo not drawn) | . | / | / | / | / | /
Cc1cccc(N/N=C/c2ccc(O)c(O)c2O)c1 | / | . | . | ? | / | .
Cc1csc(NC(=O)CSc2nnc(-c3ccoc3C)o2)n1 | . | ? | . | . | ? | .
COc1ccc(-c2noc(N3CCC(C(=O)Nc4cc(OC)ccc4OC)CC3)n2)cc1 | / | ? | . | . | / | .
O=C(Nc1cc(Cl)cc(Cl)c1)c1ccc(F)c(S(=O)(=O)N2CCc3ccccc32)c1 | / | / | ? | -96 | . | /
Cc1ccc(C(=O)O/N=C/c2c(N3CCOCC3)n(C)c3ccccc23)cc1 | ? | 6.3µM | . | -100 | ? | .
Cc1ccc(CNC(=O)C2CCCN(c3nn4cc(-c5ccc(C)cc5)nc4s3)C2)cc1 (stereo not drawn) | / | / | . | . | ? | /
COc1ccc(C2CC(c3cccs3)=NN2C(=O)c2ccccc2)cc1OC (stereo not drawn) | . | . | . | . | . | .
Cc1ccc(C(=O)NCC(=O)NC2CCCCCC2)cc1 | . | . | . | -97 | . | .
CCOc1ccc(NC(=O)Nc2cc(OCC(F)(F)F)cc(OCC(F)(F)F)c2)cc1 | ? | ? | . | . | ? | .
CC(C)(C)OC(=O)NCCCCCNC(=O)c1nc[nH]c1C(=O)NCc1ccc(CNC(=O)OC(C)(C)C)cc1 | / | 8.9µM | 16µM | -95 | / | .

Compound activity as filed in PubChem BioAssay.
